Compound activity deposited in PubChem BioAssay by several laboratories.
Neddyl block = inhibitors of cullin neddylation, primary screen, biochemical, TR-FRET, uHTS, NAE and Ubc12 | NEDD8-conjugating enzyme Ubc12 (Homo sapiens) + NEDD8-activating enzyme E1 regulatory … | inhibition, % at 25 µM | 360,000 tested, 0.58% active; in the data active means inhibition above about 36%
SUMO1-SIM PPI = modulators of SUMO1 protein-protein interactions, primary screen, biochemical, uHTS; Small ubiquitin-related modifier 1 (Homo sapiens), P63165; SUMO1 binding to a labelled peptide, TR-FRET, 1 h; inhibition, % at 20 µM; 360,000 tested, 0.33% active; in the data active means inhibition above about 37%
Target sequence (P63165 whole entry, looked up): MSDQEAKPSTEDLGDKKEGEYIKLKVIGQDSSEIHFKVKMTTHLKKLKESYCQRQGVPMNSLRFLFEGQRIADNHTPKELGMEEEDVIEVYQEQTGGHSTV
ATG4B inhibitor = ATG4B protease inhibitors, primary screen, biochemical, fluorescence, uHTS. ATG4B cleavage of LC3-PLA2, NBD-HPC fluorescence, 1 h. inhibition, % at 8.33 µM. 340,000 tested, 0.51% active; in the data active means inhibition above about 40%
Target sequence (Q9Y4P1 whole entry, looked up): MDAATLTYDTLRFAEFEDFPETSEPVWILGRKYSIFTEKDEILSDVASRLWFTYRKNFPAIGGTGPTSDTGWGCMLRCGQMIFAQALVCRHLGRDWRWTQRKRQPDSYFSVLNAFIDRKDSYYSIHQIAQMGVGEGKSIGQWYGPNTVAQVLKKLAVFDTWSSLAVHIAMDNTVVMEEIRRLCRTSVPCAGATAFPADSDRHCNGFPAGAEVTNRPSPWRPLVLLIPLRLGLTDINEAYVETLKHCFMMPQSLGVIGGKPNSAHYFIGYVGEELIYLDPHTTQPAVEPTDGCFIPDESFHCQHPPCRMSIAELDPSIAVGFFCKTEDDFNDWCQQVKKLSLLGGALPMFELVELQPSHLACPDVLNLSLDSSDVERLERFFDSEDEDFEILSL
Rin1 Abl inh = inhibitors of Rin1-Abl protein binding, primary screen, biochemical, TR-FRET. Tyrosine-protein kinase ABL1 (Homo sapiens) + Ras and Rab interactor 1 (Homo sapiens), …. inhibition, % at 7.35 µM. 360,000 tested, 0.4% active; in the data active means inhibition above about 5%, passing the limit was not always enough
Rin1 Abl conf = Rin1-Abl binding inhibitor retest, confirmation, biochemical, TR-FRET. AID 602124, 2011. 1,300 tested, 49% active. inhibition, % at 7.35 µM. purified proteins. shares compounds with Rin1 Abl inh
GFP quench = GFP fluorescence inhibitors and quenchers, artefact control for Rin1-Abl interaction inhibitor project, biochemical | inhibitors/quenchers counterscreen | shares compounds with Rin1 Abl inh | inhibition, % at 6.75 µM | 1,300 tested, 8.5% active;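 further: ABL1-eGFP fusion protein alone without its partner RIN1-SBP; 0% = protein with vehicle and 100% = wells lacking protein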
GFP quench dose = GFP fluorescence inhibitors and quenchers, dose response, artefact control for Rin1-Abl interaction inhibitor project, biochemical | shares compounds with Rin1 Abl inh | GFP fluorescence interference/quenching counterscreen | IC50, µM | 230 tested, under 10 active; call rule not given here;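 further: ABL1-eGFP fusion protein alone without its RIN1 binding partner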
The depositor's hits bear a star; / = not tested or not shown. This is a sample that favours compounds with a hit; in the whole collection about 1.7% have one here. Unless noted, no stated cut-off is given here; in the data, active means inhibition above about 6.5%; inactive means the rest.

SMILES	Neddyl block	SUMO1-SIM PPI	ATG4B inhibitor	Rin1 Abl inh	Rin1 Abl conf	GFP quench	others
COc1cc(Br)c(C(=O)c2nccc3cc(OC)c(OC)cc23)cc1OC	-126	19	16	6.0*	3	0
CC1(C(=O)NS(=O)(=O)c2cccc(C#N)c2)CCN1C(=O)c1ccc(C2CCCCC2)cc1 (centres undefined)	-3	5	/	2	/	/
COc1ccc(NC(=O)Cn2c(=O)n(CC3CCCO3)c(=O)c3cc(OC)c(OC)cc32)cc1OC (centres undefined)	5	7	-5	9.9*	8.8*	0
CCOc1ccc2nc(NC(=O)C3CCN(C(=O)c4ccco4)CC3)sc2c1	8	7	1	8.0*	3	-3
CCOC(=O)CCCCC(=O)c1[nH]c(=O)[nH]c1CSc1nnc2c3ccccc3n(C(C)C)c2n1	-18	-2	1	53*	68*	1	GFP quench dose=>68
CSc1ccc(-c2cccc3nncn23)cc1	/	-28	/	-8	/	/
CCOC(=O)C1CCN(C(=O)c2cn(CCOC)c(=O)c3c2c2ccccc2n3C)CC1	38	-3	-5	-5	/	/
CC(C)c1cc(Cn2c3ccccc3c(=O)n2C(C)Cn2cc(COc3ccccc3)nn2)on1 (centres undefined)	/	5	/	/	/	/
COCCNc1ncnc2c1ncn2[C@H]1CN(Cc2ccc(-c3ccccc3)cc2)C[C@@H](CO)O1	-1	-4	/	9.6*	11*	-1
COc1cccc(N(CC(=O)NCC2CCCO2)C(=O)CNS(=O)(=O)c2ccccc2)c1 (centres undefined)	-1	5	-3	9.8*	-1	-1
Brc1ccc2[nH]c3c(NCc4ccccn4)ncnc3c2c1	-75	11	17	-11	/	/
CCCCCCn1cc(CN2CC(N(C)CCC)CS2(=O)=O)nn1 (centres undefined)	3	-1	/	/	/	/
CCCc1cc2c(cc1N(C)S(=O)(=O)c1ccccc1)OCO2	-3	3	3	-1	/	/
COc1ccc(-c2noc(CCC(=O)Nc3cccc(C(=O)NC4CC4)c3)n2)cc1OC	2	0	/	3	/	/
O=c1[nH]c(CSc2nnnn2-c2ccccc2)nc2ccccc12	8	5	-2	9.8*	1	1
Cn1c(=O)n(C)c2cc(S(=O)(=O)NCC(=O)O)ccc21	0	0	3	0	/	/
NS(=O)(=O)c1ccc(N/N=C/c2ccc(O)c(O)c2O)c([N+](=O)[O-])c1	-64	14	2	40*	46*	30*
COc1cccc(Cn2nnc(C(=O)NCc3ccc4c(c3)OCO4)c2N)c1	12	2	-13	9.1*	7.3*	-1
COC(=O)C1CCN(C(=O)COC(=O)Cc2c[nH]c3ccccc23)CC1	6	1	0	5.2*	0	-4
CC1NC(=O)NC1CCCCCC(=O)Nc1ccc(F)cc1 (centres undefined)	2	2	-10	84*	98*	0	GFP quench dose=>68
CC[C@]12c3[nH]c4ccc(Cl)cc4c3CCN1C(=O)[C@@H](CC(=O)NCC13CC4CC(CC(C4)C1)C3)C[C@@H]2C(=O)N1CCN(C(=O)c2ccco2)CC1	-1	4	-16	21*	16*	-1
CS(=O)(=O)Nc1ccc2c(c1)[C@H]1C[C@H](CC(=O)NCc3ccccc3)O[C@H](CO)[C@H]1O2	15	3	/	0	/	/
CCOC(=O)N1CCC(Nc2ncnc3c2cnn3-c2ccccc2)CC1	28	3	-13	9.9*	2	0
CCNc1ncnc2c1cnn2C1CCCCO1 (centres undefined)	-10	3	-2	-2	/	/
COc1ccc(-c2cc3nc(C)cc(N4CCN(C(=O)c5ccoc5)CC4)n3n2)cc1	/	5	/	1	/	/
SMILES	Neddyl block	SUMO1-SIM PPI	ATG4B inhibitor	Rin1 Abl inh	Rin1 Abl conf	GFP quench	others
CCN1CCN(c2cc(N3CCN(C(=O)c4ccco4)CC3)c3c4c(onc24)-c2ccccc2C3=O)CC1	-39	24	24	-11	/	/
CC1(C)Cc2nc3nc(SCC(=O)NCCc4ccccc4)n(-c4ccccc4)c(=O)c3cc2CO1	10	3	-4	8.2*	6	2
O=C1Cc2cccc(=O)c(O)c2C(=O)O1	8	10	/	8.2*	9.6*	5
Cc1ccc(S(=O)(=O)NN2C(=O)c3ccccc3NC2c2ccccc2F)cc1 (centres undefined)	/	7	-5	13*	-2	-5
Cc1[nH]c2ccccc2c1C1=CC(=O)C=CC1=O	37	3	-7	1	/	/
Nc1c(C(=O)NCc2ccc3c(c2)OCO3)nnn1Cc1cccc(F)c1	-10	0	-7	8.4*	10*	-2
CC(C)(C)C1CCN2CCCC(c3ccccc3)(C1)C2=O (centres undefined)	1	5	/	/	/	/
C=CCC(=O)N1CCCC(C(=O)c2ccc(Cl)cc2)C1 (centres undefined)	-1	-3	4	6.9*	0	0
COc1ccccc1NCC(=O)Nc1cc(S(=O)(=O)N2CCOCC2)ccc1N1CCOCC1	-2	0	-10	9.2*	8.2*	2
CCN(CC)S(=O)(=O)c1cccc(C(=O)Nc2cc3oc4ccccc4c3cc2OC)c1	31	-2	-3	0	/	/
CN(C)S(=O)(=O)c1ccc(C(=O)OC2CCOC2=O)cc1 (centres undefined)	6	3	5	6.9*	1	-2
CN(Cc1ccc(C(C)(C)C)cc1)C(=O)c1ccc2c(c1)OCO2	10	-4	12	2	/	/
CCOC(=O)C1=C[C@@H](c2ccccc2)N(S(=O)(=O)c2ccc(C)cc2)[C@H]1c1ccc(F)cc1	0	5	/	0	/	/
CCCCNC(=O)c1nc(C2CCN(S(=O)(=O)c3ccc(F)c(F)c3)CC2)oc1-c1ccccc1	13	-3	/	8	/	/
NC1=NC(=O)/C(=C/c2ccccc2OS(=O)(=O)c2ccccc2)S1	16	1	5	1	/	/
OCCCNc1ncnc2c1ncn2[C@H]1CN(Cc2ccc(-c3ccccc3)cc2)C[C@@H](CO)O1	-8	-2	/	19*	22*	0	GFP quench dose=>68
CCOc1ccc(NS(=O)(=O)c2ccc(C(=O)N(C)CC(=O)Nc3ccccc3Br)cc2)cc1	0	-13	-16	1	/	/
O=C(N/N=C/c1cccc([N+](=O)[O-])c1)c1nc2ccccc2c(=O)[nH]1	-8	-6	10	0	/	/
CC1C=CCC2C(=O)N(c3cccc(C(=O)NCc4ccccc4)c3)C(=O)C12 (centres undefined)	8	-4	3	7.8*	-2	0
